Among the data in PubChem BioAssay AID463173 (ICCB-Longwood Screening Facility, Harvard Medical School, 2010) are survival values, retold here.

The campaign covered roughly 52,000 compounds. About 4,300 (8.3%) were called active. Rule as the data show it: active = survival mostly below about 52% (no sharp cut-off); inactive = mostly above about 56%. Many of the other results were omitted from the sample, so actives are more common in it than they were.

The test deals with DeltatarO mutant. The test can be described thus: growth inhibition of S. aureus wild type versus tarO mutant, primary screen, teichoic acid synthesis inhibitors, RN4220, OD600 (AID 463173). The conditions noted are these: OD600, 18 h, hits give low values, screened at 18.75 µg/mL (by protocol).
For the compound `O=C(Nc1ccccc1-c1ccccc1)NC1CCN(CC(=O)N2CCOCC2)CC1`, the survival is 73% (inactive).
Consider `CC1CCN(C(=O)C(C)Sc2nnc3c(n2)[nH]c2ccccc23)CC1` (centres undefined), for which the survival was 102% (inactive).
As for `COc1ccccc1CNC(=O)C(NS(=O)(=O)c1ccc2c(c1)CCN2C(C)=O)C(C)C` (centres undefined), the survival is 79% (inactive).
Regarding `Cc1ccc2c(c1)-c1ncc(C(=O)c3ccccc3O)cc1CO2`, the survival was 3% (active).
To `Cc1cc(-c2ccccc2)n2nc(-c3ccccc3)cc2n1` belongs -3% (active).
To `Cc1ccc(NC(=O)C(C)Sc2nc(=O)cc(N)n2-c2cccc(C)c2)cc1` (centres undefined) belongs 59% (inactive); to `COc1ccc(CNC(=O)c2cnn(-c3ccccc3)c2-n2cccc2)cc1OC`, 113% (inactive).
Take `CCCCCOc1ccc(Cn2c(=O)oc3ccc(C)cc32)cc1OC`: the survival is 4% (active).
For `CCCn1c2ccccc2c2cnn(CC(=O)NCC3CCN(Cc4ccccc4C)CC3)c(=O)c21`, the survival is 55% (inactive).
With `O=C(NCCS(=O)(=O)N1CCN(c2ccc(F)cc2)CC1)c1cc(=O)c2ccccc2o1`, the survival is 94% (inactive).
Consider `CCc1cccc(NC(c2ccccc2)c2nnc(-c3ccccc3F)o2)c1` (centres undefined), for which the survival was 11% (active).
For `COc1ccc(OC)c(CCNC(=O)c2sc3nc4n(c(=O)c3c2C)CCCC4)c1`, the survival is 80% (inactive).
To `COc1cccc(N2CC(NC(=O)c3ccc4c(c3)OCO4)CC2=O)c1` (centres undefined) belongs 92% (inactive).
Take `CS(=O)(=O)N1CCc2cc(C(=O)NCc3ccccc3)ccc21`: the survival is 81% (inactive).
To `CCSc1ccccc1C(=O)N1CCN(c2nc3ccccc3s2)CC1` belongs 92% (inactive); to `CC(c1ccccc1F)n1cc(C(=O)NCCCn2ccnc2)nn1` (centres undefined), 96% (inactive).
As to `Cc1ccc(C(=O)Nc2onc3c2CCCC3)cc1`, the survival is 46% (active).
On to `COCCNC(=O)CSc1nc2cc3c(cc2c(=O)n1CCCCCC(=O)NCc1ccc(OC)cc1)OCO3`, for which the survival was 67% (inactive).
As for `CCOC(=O)c1c(-c2ccc(C)cc2)csc1NC(=O)c1cc(=O)c2ccc(C)cc2o1`, the survival is 109% (inactive).
On to `COc1ccc(C(C(=O)NCc2cccs2)N(Cc2ccco2)C(=O)Cn2nnc(-c3cccs3)n2)cc1` (centres undefined), for which the survival is 93% (inactive).
Regarding `CCC(=O)N(c1nnc(-c2cc(OC)c(OC)c(OC)c2)s1)C1CCCC1`, the survival is 65% (inactive).
Take `CCOc1ccc(CNCc2c(C(=O)O)c(C)n(Cc3ccc(F)cc3Cl)c2C)cc1`: the survival was 118% (inactive).
Regarding `CCn1c(=O)cc(SCC(=O)NCc2ccc(C)cc2)c2ccccc21`, the survival is 84% (inactive).
In the case of `COc1ccc(C(=O)Nc2cc(-c3nc4ncccc4o3)ccc2C)cc1Br`, the survival is 40% (active).
Consider `Cc1cc2oc(C(=O)Nc3cccc(-c4nc5ccccc5o4)c3)c(C)c2cc1C`, for which the survival was 74% (inactive).
As for `CCN(CC)c1ccc(C(=O)N2CCC(c3c[nH]c4ccccc34)(c3c[nH]c4ccccc34)CC2)cc1`, the survival was 104% (inactive).
On to `CCN(CC)S(=O)(=O)c1nnc(NC(=O)c2ccc(C(C)C)cc2)s1`, for which the survival was 44% (active).
Take `O=C(c1cc(-c2ccccc2O)on1)N1CCCCC1`: the survival was 40% (active).
For `Cn1c(=O)oc2cc(S(=O)(=O)N3CCCC(C(=O)N4CCN(c5ccc(F)cc5)CC4)C3)ccc21` (centres undefined), the survival is 92% (inactive).
Take `N#Cc1c(N2C(=O)C3C4C=CC(C4)C3C2=O)sc2c1CCCC2` (centres undefined): the survival was 71% (inactive).
In the case of `COc1ccc(N2CC(NC(=O)c3cccs3)CC2=O)cc1` (centres undefined), the survival is 89% (inactive).
As to `COC(=O)C(C)Sc1cc(C)c2ccccc2n1` (centres undefined), the survival is 76% (inactive).
Consider `COc1cc(OC)c(NC(=O)C(C)n2nc(-c3ccc(C)cc3)c3c(c2=O)CCCC3)cc1Cl` (centres undefined), for which the survival is 39% (active).
Then `CCSc1nnc(C2CCCN(CC(=O)Nc3nc(C)cs3)C2)n1C` (centres undefined), with 91% (inactive).
As to `CCOC(=O)c1ccc(Nc2c(-c3cccc(O)c3)nc3nc[nH]n23)cc1`, the survival is 46% (active).
To `O=C(c1ccc(F)cc1)N1CCN(CCc2ccncc2)CC1` belongs 84% (inactive); to `CC1(C)C(=O)N(CC(=O)Nc2ccc(Br)cc2F)c2ccccc21`, 89% (inactive); to `COc1ccc(CC(=O)Nc2ccc3nc(Nc4ccc(OC)cc4)cc(C)c3c2)cc1`, 55% (inactive).
`Cc1cccc(OCC(=O)Nc2cccc(OCc3cc(=O)n4cccc(C)c4n3)c2)c1`: the survival was 109% (inactive).
For the compound `COc1ccc(OCC(=O)Nc2ccc3c(c2)OCO3)cc1`, the survival was 76% (inactive).
For the compound `O=C(CCCN1C(=O)c2cccnc2Oc2ccc(Cl)cc21)NCc1ccc(F)cc1`, the survival was 90% (inactive).
On to `CC(C)C(NS(=O)(=O)c1ccccc1)C(C)C`, for which the survival is 97% (inactive).
For the compound `CCNC(=O)c1nn(-c2ccccc2C)nc1CO`, the survival is 106% (inactive).
In the case of `COc1ccc(-c2noc(COc3ccc(Br)cc3C)n2)cc1OC`, the survival is 33% (active).
To `CCS(=O)(=O)N1CCc2cc(C(=O)NCc3ccccc3)ccc21` belongs 68% (inactive); to `O=C(Cn1c(SCCOc2ccccc2Cl)nc2ccccc21)N1CCOCC1`, 39% (active).
On to `Cc1cccc(OCc2nnc(SCC(=O)N3c4ccccc4CCc4ccccc43)o2)c1`, for which the survival is 99% (inactive).
Regarding `CCc1ccc(CN2C(=O)c3ccccc3C2C(=O)NC2CCCCCC2)cc1` (centres undefined), the survival is 75% (inactive).
`OCC#CCSc1nc2ccccc2s1`: the survival is 71% (inactive).
For the compound `O=c1c2c3c(sc2nc(NCCO)n1-c1ccccc1)CCCC3`, the survival was 92% (inactive).
Turning to `O=C(Nc1cccc(Cl)c1)c1ccc2c(c1)CCN2S(=O)(=O)c1ccccc1`, the survival is 41% (active).
Then `Cc1cccc(NC(=O)c2sc(-n3nc(C)c(CCC(C)C)c3C)nc2C)c1C`, with 62% (inactive); and `Cc1cc(F)ccc1S(=O)(=O)Nc1cc2c(C(=O)O)c(C)oc2c2ccccc12`, with 39% (active); and `O=C(Cn1c(=O)c2cccn2c2ccc(F)cc21)Nc1cccc(F)c1`, with 64% (inactive).
For the compound `CCOC(=O)c1cnc2c(ccc3ccccc32)c1Nc1ccccc1OC`, the survival was 28% (active).
With `CCS(=O)(=O)c1c(Nc2cc(C)ccc2C)sc(C(=O)c2ccccc2)c1N`, the survival was 90% (inactive).
As to `Cc1cccc(-c2nc(CCNC(=O)Cc3ccc(F)cc3)cs2)c1`, the survival is 55% (inactive).
In the case of `Cc1cc(C)c(NC(=O)CN2C(=O)C3(SCC(=O)N3c3ccc(F)cc3)c3ccccc32)c(C)c1` (centres undefined), the survival is 74% (inactive).
For `CCOc1ccc(NS(=O)(=O)c2ccc(C(=O)N(C)C)s2)cc1`, the survival was 76% (inactive).
Then `Cc1cc2c(cc1NC(=O)c1ccccc1Cl)n(C)c(=O)c(=O)n2C`, with 79% (inactive); and `Cc1ccc(NC(=O)Cn2nc(C)c3nn(-c4ccc(Cl)cc4)c(C)c3c2=O)cc1C`, with 75% (inactive).
To `O=C(CSc1nc2nccnc2c(=O)n1CCc1c[nH]c2ccccc12)Nc1ccccc1F` belongs 46% (active); to `COC(=O)c1ccccc1NC(=O)Cn1nc(C(F)(F)F)c2c1CCCC2`, 5% (active).
In the case of `Nc1nonc1-c1nc2ccccc2n1CC(=O)Nc1cccc(C(F)(F)F)c1`, the survival is 95% (inactive).
For the compound `Cc1c(Cl)cccc1-n1ncc(C(=O)N2CCc3ccccc3C2)c1C1CCN(C(=O)OC(C)(C)C)CC1`, the survival is 85% (inactive).
With `O=C(CCS(=O)(=O)c1cc2c(cc1Cl)NC(=O)CO2)NCc1ccccc1`, the survival was 106% (inactive).
Regarding `CCOc1ccc(-c2nn(CC(=O)NC3CCCC3)c3c2cnc2ccc(F)cc23)cc1`, the survival is 144% (inactive).
Consider `Cc1ccccc1CN1c2ccccc2-c2nc(SCC(=O)c3ccccc3)ncc2S1(=O)=O`, for which the survival is 102% (inactive).
Consider `COc1ccc(/C=C/C(=O)Nc2sc3c(c2C(N)=O)CCC(C)C3)cc1OC` (centres undefined), for which the survival was 34% (active).
`CN1C(=O)Cc2cc(S(=O)(=O)NCc3ccccc3Cl)ccc21`: the survival is 90% (inactive).
`CCSc1nc2ccccc2c(OCc2cc(C(=O)OC)ccc2OC)c1C(=O)OC`: the survival was -12% (active).
Turning to `COc1ccc(C)cc1NC(=O)CC(=O)Nc1ccc2nc3n(c(=O)c2c1)CCCCC3`, the survival was 89% (inactive).
Consider `Cc1ccc(C)c(NC(=O)CC2NCCNC2=O)c1` (centres undefined), for which the survival was 79% (inactive).
Regarding `COc1cc(Cl)c(C)cc1NC(=O)c1cnc(N2CCCCC2)c2ccccc12`, the survival is 115% (inactive).
Then `O=C(O)c1nnc(Cl)c2ccccc12`, with 91% (inactive); and `COc1ccc(OC)c(NC(=O)CSC2=Nc3ccccc3C3=NC(CCC(=O)NCCc4ccccc4)C(=O)N23)c1` (centres undefined), with 80% (inactive); and `Cc1cc(C)n(-c2nc3ccccc3nc2Nc2ccc(Cl)c(C(=O)OC(C)C)c2)n1`, with 99% (inactive).
To `CC(C)c1nn2c(=O)cc(COC(=O)C3CCCCC3)nc2s1` belongs 94% (inactive); to `COc1ccc(CCNS(=O)(=O)c2cc(-c3onc(C)c3C)ccc2OC)cc1OC`, -1% (active); to `O=C(CCC1N=C2c3ccccc3N=C(SCc3ccccc3Cl)N2C1=O)N1CCN(c2ccccc2)CC1` (centres undefined), 49% (active).
For `Cc1ccc(C(=O)CC2(O)C(=O)N(Cc3ccccc3F)c3ccccc32)cc1` (centres undefined), the survival is 60% (inactive).
To `CCCCN(CC)CCCNC(=O)c1cn(CC(C)C)c(=O)c2c1c1ccccc1n2C` belongs 115% (inactive); to `Cc1ccc(CN2CCSc3ccc(C(=O)N4CCN(c5ccc(Cl)cc5)CC4)cc32)cc1`, 72% (inactive).
Consider `CCOC(=O)c1ccc(NC(=O)c2ccc3c(c2)CCN3S(=O)(=O)c2ccc(Cl)cc2)cc1`, for which the survival is 64% (inactive).
As for `Cc1ccc(CSc2cn(CC(=O)N3CCCCCC3)c3ccccc23)cc1`, the survival is 84% (inactive).
Take `CCOc1ccc(NC(=O)CSc2oc(-c3ccco3)nc2S(=O)(=O)c2ccccc2)cc1`: the survival was 101% (inactive).
For the compound `O=C(CS(=O)(=O)c1cccc2nsnc12)Nc1ccccc1Cl`, the survival was 71% (inactive).
As to `Cc1ccc(C(C)C)c(OCC(=O)Nc2cc(-c3nc4ccccc4[nH]3)ccc2C)c1`, the survival is 71% (inactive).
As for `CC1(C)Cc2ccccc2-c2nc(NN)[nH]c(=O)c21`, the survival is 67% (inactive).
